Results published in PubChem BioAssay (NCI).
Compounds without any hit were thinned out: in the full panel of roughly 79,000, 15% have a hit. Values without a mark were called inactive. Activity calls are given as the source filed them. No stated cut-off is given here; in the data, active means growth inhibition above about 70%; inactive means the rest. *1 amine or outer side, *2 acyl side, *3 side chain or, on linkers, in order; H or OH if unused. Where a SMILES comes first, the peptide text is derived from it. Bridges are numbered along the chain shown (N, C = ends). Roman numbers before positions name the chains, in order. [ ]: non-standard residue; d: D form. Actinocin(1to9) = Cc1c2oc3c(C)ccc(C(=O)[*:2])c3nc-2c(C(=O)[*:1])c(N)c1=O; NMeV = CN[CH](C(=O)O)C(C)C; Sar = CNCC(=O)O

Assays:
[1] = NCI Yeast Anticancer Drug Screen. Data for the rad50 strain (AID 155);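 further: 0% = growth of vehicle-only cultures of the same strain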; conditions: S. cerevisiae rad50 strain growth inhibition, stronger effect = higher value
Procedure, shortened: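 A DNA repair-deficient yeast mutant serves as the test organism; compound-induced growth inhibition is calculated against vehicle-treated cells.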

[2] = NCI Yeast Anticancer Drug Screen. Data for the mec2-1 strain (AID 157); conditions: S. cerevisiae mec2-1 strain, stronger effect = higher value
Procedure, shortened: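 Yeast mec2-1 mutant treated with compound. Readout: growth inhibition vs vehicle controls.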

[3] = NCI Yeast Anticancer Drug Screen. Data for the sgs1 mgt1 strain (AID 161);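 further: 0% = growth of cultures given vehicle only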; conditions: S. cerevisiae sgs1 mgt1 strain, stronger effect = higher value
Procedure, shortened: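 Genetically altered yeast, compound exposure, growth inhibition relative to vehicle.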

[4] = NCI Yeast Anticancer Drug Screen. Data for the cln2 rad14 strain (AID 165);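 further: 0% = growth equal to vehicle treated cultures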; conditions: S. cerevisiae cln2 rad14 strain, stronger effect = higher value
Procedure, shortened: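 cln2 rad14 yeast strain; compound exposure; growth inhibition read vs vehicle controls.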

[5] = NCI Yeast Anticancer Drug Screen. Data for the bub3 strain (AID 167); conditions: S. cerevisiae bub3 mutant strain, stronger effect = higher value
Procedure, shortened: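 Inhibition values come from growth of compound-treated mutant yeast normalised to vehicle-treated controls.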

[6] = NCI Yeast Anticancer Drug Screen. Data for the mlh1 rad18 strain (AID 175); conditions: S. cerevisiae mlh1 rad18 strain growth inhibition, stronger effect = higher value
Procedure, shortened: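 Yeast w/ defined DNA-repair lesions; compound exposure; growth vs vehicle controls → % inhibition.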

[7] = at 5.0 µM (retest, dose inferred, filed as 0.5)
[8] = at 50.0 µM (retest, dose inferred, filed as 5.0)

With `NC(=Nc1nc(-c2ccccn2)cc2ccccc12)c1ccccn1` the growth inhibition [1, 7] was 54%, the growth inhibition [1, 8] was 70% (active) and the growth inhibition ([1]; at 50.0 µM) was 77.2% (active). The growth inhibition [2, 7] was 54%, the growth inhibition [2, 8] was 66% and the growth inhibition ([2]; at 50.0 µM) was 67.7%. The growth inhibition [3, 7] was 64%, the growth inhibition [3, 8] was 72% (active) and the growth inhibition ([3]; at 50.0 µM) was 69.2%. For the same compound, the growth inhibition [4, 7] was 60%, the growth inhibition [4, 8] was 71% (active) and the growth inhibition ([4]; at 50.0 µM) was 68.6%. The growth inhibition [5, 7] was 73% (active), the growth inhibition [5, 8] was 77% (active) and the growth inhibition ([5]; at 50.0 µM) was 71.3% (active). For the same compound, the growth inhibition [6, 7] was 61%, the growth inhibition [6, 8] was 69% and the growth inhibition ([6]; at 50.0 µM) was 72.2% (active).

For `OC(CSc1ccccc1)CN1CCN(c2ccc(Cl)cc2)CC1` (stereo not given), the growth inhibition [1, 7] was 8%, the growth inhibition [1, 8] was 73% (active) and the growth inhibition ([1]; at 50.0 µM) was 84.2% (active). The growth inhibition [2, 7] was 5%, the growth inhibition [2, 8] was 43% and the growth inhibition ([2]; at 50.0 µM) was 25.5%. For the same compound, the growth inhibition [3, 7] was 6%, the growth inhibition [3, 8] was 90% (active) and the growth inhibition ([3]; at 50.0 µM) was 79% (active). The growth inhibition [4, 7] was 9%, the growth inhibition [4, 8] was 62% and the growth inhibition ([4]; at 50.0 µM) was 15.6%. For the same compound, the growth inhibition [5, 7] was 7%, the growth inhibition [5, 8] was 76% (active) and the growth inhibition ([5]; at 50.0 µM) was 80.8% (active). For the same compound, the growth inhibition [6, 7] was 4%, the growth inhibition [6, 8] was 73% (active) and the growth inhibition ([6]; at 50.0 µM) was 59.5%.

In the case of `Cc1cc(N/N=C/c2ccccn2)nc2ccccc12`, the growth inhibition [1, 7] was 20%, the growth inhibition [1, 8] was 94% (active) and the growth inhibition ([1]; at 50.0 µM) was 88.7% (active). The growth inhibition [2, 7] was 7%, the growth inhibition [2, 8] was 95% (active) and the growth inhibition ([2]; at 50.0 µM) was 92.3% (active). The growth inhibition [3, 7] was 21%, the growth inhibition [3, 8] was 95% (active) and the growth inhibition ([3]; at 50.0 µM) was 89.8% (active). For the same compound, the growth inhibition [4, 7] was 22%, the growth inhibition [4, 8] was 93% (active) and the growth inhibition ([4]; at 50.0 µM) was 83.9% (active). For the same compound, the growth inhibition [5, 7] was 8%, the growth inhibition [5, 8] was 98% (active) and the growth inhibition ([5]; at 50.0 µM) was 85.7% (active). The growth inhibition [6, 7] was 11%, the growth inhibition [6, 8] was 95% (active) and the growth inhibition ([6]; at 50.0 µM) was 90% (active).

For `CCC(C)C1NC(=O)C(NC(=O)c2c3nc4c(C(=O)NC5C(=O)NC(C(C)CC)C(=O)N6CCCC6C(=O)N(C)CC(=O)N(C)C(C(C)C)C(=O)OC5C)ccc(C)c4oc-3c(C)c(=O)c2N)C(C)OC(=O)C(C(C)C)N(C)C(=O)CN(C)C(=O)C2CCCN2C1=O` (stereo not given) (I: TIP[Sar][NMeV] / II: TIP[Sar][NMeV]; ester I:1-I:C, II:1-II:C; linker I:N-II:N via Actinocin(1to9); configuration not given here), the growth inhibition [1, 7] was 66%, the growth inhibition [1, 8] was 98% (active) and the growth inhibition ([1]; at 50.0 µM) was 91% (active). The growth inhibition [2, 7] was 33%, the growth inhibition [2, 8] was 99% (active) and the growth inhibition ([2]; at 50.0 µM) was 93.7% (active). For the same compound, the growth inhibition [3, 7] was 32%, the growth inhibition [3, 8] was 98% (active) and the growth inhibition ([3]; at 50.0 µM) was 92.5% (active). The growth inhibition [4, 7] was 38%, the growth inhibition [4, 8] was 97% (active) and the growth inhibition ([4]; at 50.0 µM) was 90.7% (active). For the same compound, the growth inhibition [5, 7] was 43%, the growth inhibition [5, 8] was 99% (active) and the growth inhibition ([5]; at 50.0 µM) was 92.6% (active). For the same compound, the growth inhibition [6, 7] was 67%, the growth inhibition [6, 8] was 98% (active) and the growth inhibition ([6]; at 50.0 µM) was 88.3% (active).

For `CCCCCC/C=C1\CCC(CN2CCCC2)C1=O` (stereo not given), the growth inhibition [1, 7] was 52%, the growth inhibition [1, 8] was 97% (active) and the growth inhibition ([1]; at 50.0 µM) was 91% (active). The growth inhibition [2, 7] was 33%, the growth inhibition [2, 8] was 99% (active) and the growth inhibition ([2]; at 50.0 µM) was 70.7% (active). For the same compound, the growth inhibition [3, 7] was 59%, the growth inhibition [3, 8] was 96% (active) and the growth inhibition ([3]; at 50.0 µM) was 90.4% (active). The growth inhibition [4, 7] was 71% (active), the growth inhibition [4, 8] was 87% (active) and the growth inhibition ([4]; at 50.0 µM) was 81.9% (active). The growth inhibition [5, 7] was 66%, the growth inhibition [5, 8] was 99% (active) and the growth inhibition ([5]; at 50.0 µM) was 79.5% (active). For the same compound, the growth inhibition [6, 7] was 78% (active), the growth inhibition [6, 8] was 98% (active) and the growth inhibition ([6]; at 50.0 µM) was 89.2% (active).

With `O=[N+]([O-])c1cc(-c2ccccc2)c(O)c([N+](=O)[O-])c1` the growth inhibition [1, 7] was 31%, the growth inhibition [1, 8] was 78% (active) and the growth inhibition ([1]; at 50.0 µM) was 93.8% (active). The growth inhibition [2, 7] was 22%, the growth inhibition [2, 8] was 60% and the growth inhibition ([2]; at 50.0 µM) was 88.8% (active). The growth inhibition [3, 7] was 27%, the growth inhibition [3, 8] was 71% (active) and the growth inhibition ([3]; at 50.0 µM) was 85.8% (active). The growth inhibition [4, 7] was 27%, the growth inhibition [4, 8] was 51% and the growth inhibition ([4]; at 50.0 µM) was 74.8% (active). The growth inhibition [5, 7] was 17%, the growth inhibition [5, 8] was 55% and the growth inhibition ([5]; at 50.0 µM) was 89.4% (active). For the same compound, the growth inhibition [6, 7] was 31%, the growth inhibition [6, 8] was 67% and the growth inhibition ([6]; at 50.0 µM) was 92.8% (active).

For `COc1ccc2nc3cc(Cl)ccc3c(NCCCCCN3CCCCC3)c2c1`, the growth inhibition [1, 7] was -3%, the growth inhibition [1, 8] was 70% (active) and the growth inhibition ([1]; at 50.0 µM) was 77.6% (active). It also gave a growth inhibition [2, 7] of -3%, a growth inhibition [2, 8] of 31% and a growth inhibition ([2]; at 50.0 µM) of 39%. For the same compound, the growth inhibition [3, 7] was -7%, the growth inhibition [3, 8] was 26% and the growth inhibition ([3]; at 50.0 µM) was 47.1%. For the same compound, the growth inhibition [4, 7] was 1%, the growth inhibition [4, 8] was 45% and the growth inhibition ([4]; at 50.0 µM) was 63%. It also gave a growth inhibition [5, 7] of -4%, a growth inhibition [5, 8] of 4% and a growth inhibition ([5]; at 50.0 µM) of 59.4%. It also gave a growth inhibition [6, 7] of 0%, a growth inhibition [6, 8] of 47% and a growth inhibition ([6]; at 50.0 µM) of 59.9%.

With `CN(C)c1ccc(C(C#N)(c2ccccc2)c2ccc(N(C)C)cc2)cc1` the growth inhibition [1, 7] was 35%, the growth inhibition [1, 8] was 87% (active) and the growth inhibition ([1]; at 50.0 µM) was 39.3%. The growth inhibition [2, 7] was 14%, the growth inhibition [2, 8] was 92% (active) and the growth inhibition ([2]; at 50.0 µM) was 96.2% (active). The growth inhibition [3, 7] was 48%, the growth inhibition [3, 8] was 93% (active) and the growth inhibition ([3]; at 50.0 µM) was 94.2% (active). For the same compound, the growth inhibition [4, 7] was 1%, the growth inhibition [4, 8] was 89% (active) and the growth inhibition ([4]; at 50.0 µM) was 59.8%. For the same compound, the growth inhibition [5, 7] was 80% (active), the growth inhibition [5, 8] was 91% (active) and the growth inhibition ([5]; at 50.0 µM) was 97.5% (active). For the same compound, the growth inhibition [6, 7] was 16%, the growth inhibition [6, 8] was 86% (active) and the growth inhibition ([6]; at 50.0 µM) was 43.5%.

In the case of `O=S(=O)(O)c1cnccn1`, the growth inhibition [1, 7] was 0%, the growth inhibition [1, 8] was -4% and the growth inhibition ([1]; at 50.0 µM) was 91.3% (active). The growth inhibition [2, 7] was -2%, the growth inhibition [2, 8] was -3% and the growth inhibition ([2]; at 50.0 µM) was 98.3% (active). For the same compound, the growth inhibition [3, 7] was -4%, the growth inhibition [3, 8] was -3% and the growth inhibition ([3]; at 50.0 µM) was 87.8% (active). The growth inhibition [4, 7] was 0%, the growth inhibition [4, 8] was 3% and the growth inhibition ([4]; at 50.0 µM) was 80.8% (active). The growth inhibition [5, 7] was 2%, the growth inhibition [5, 8] was 6% and the growth inhibition ([5]; at 50.0 µM) was 96.9% (active). The growth inhibition [6, 7] was 1%, the growth inhibition [6, 8] was -2% and the growth inhibition ([6]; at 50.0 µM) was 80.9% (active).

For `O=C1C=CC(=O)N1c1ccccc1`, the growth inhibition [1, 7] was 95% (active), the growth inhibition [1, 8] was 98% (active) and the growth inhibition ([1]; at 50.0 µM) was 99.3% (active). The growth inhibition [2, 7] was 99% (active), the growth inhibition [2, 8] was 99% (active) and the growth inhibition ([2]; at 50.0 µM) was 99.7% (active). The growth inhibition [3, 7] was 94% (active), the growth inhibition [3, 8] was 99% (active) and the growth inhibition ([3]; at 50.0 µM) was 99.4% (active). For the same compound, the growth inhibition [4, 7] was 94% (active), the growth inhibition [4, 8] was 99% (active) and the growth inhibition ([4]; at 50.0 µM) was 99% (active). For the same compound, the growth inhibition [5, 7] was 99% (active), the growth inhibition [5, 8] was 99% (active) and the growth inhibition ([5]; at 50.0 µM) was 99.2% (active). For the same compound, the growth inhibition [6, 7] was 90% (active), the growth inhibition [6, 8] was 99% (active) and the growth inhibition ([6]; at 50.0 µM) was 99.2% (active).
